Vif-APOBEC3F blk: Vif-A3F binding inhibition; 0.2% of 390,000 active; AID 602313; HeLa A3F-eYFP + Vif (tagged APOBEC3F with the HIV-1 protein that degrades it), YFP fluorescence increase; Potency, µM (series often up to 46.1 µM), for inactives: at the top dose activity, negative = active; note: potency is the fitted concentration of half-maximal effect; % of control where 0% means no effect; nearly all actives have a fitted effect of over 65% in size
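HeLa cells stably expressing A3F-eYFP plus Vif, plated and incubated overnight at 37 deg C, then exposed to compounds overnight at 37 deg C. Blocked degradation read as raised yellow fluorescence (Ex 488/Em 500-530).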
LDHA inh: blocks human lactate dehydrogenase A; P00338; 0.15% of 480,000 active; activity change, % (values are at about 110 or 230 µM); purified LDHA, NADH/diaphorase-resazurin fluorescence; stronger effect = lower value; in the data active = activity change below about -30%; inconclusive = mostly about -25% to -30%;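 note: plate controls were DMSO wells for no effect and wells without enzyme for full effect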
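Enzyme activity of human lactate dehydrogenase 5 (2 nM; 0.06 mM NADH, 0.2 mM pyruvate, 5 min, RT) is measured via a resazurin/diaphorase fluorescence readout of residual NADH.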
Vif-APOBEC3G blk: Vif-A3G binding inhibition. HeLa A3G-eYFP + Vif (tagged APOBEC3G with the HIV-1 protein that degrades it), YFP fluorescence, overnight. Q9HC16. 0.076% of 410,000 active. Potency, µM (titrated, usually from 46.1 µM), for the others: top-dose activity, negative = active, actives largely listed as inhibitors; note: potency is the fitted concentration of half-maximal effect; % is set by controls: 0 for no effect and ±100 for the full control effect; nearly all actives have a fitted effect of over 60% in size
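HeLa cells stably expressing Vif and C-terminally eYFP-tagged A3G, seeded overnight at 37 deg C, then exposed to compound by pintool overnight at 37 deg C. Rise in yellow fluorescence (Ex 488/Em 500-530, Acumen) marks blocked Vif-driven A3G degradation.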
Pin1 inh: inhibitors of human Pin1. Q13526. Pin1 FP peptide displacement, HiFluor488, 10 min. Potency, µM (highest dose often 115 µM), for inactives: top-dose activity, negative = inhibition, hits mostly inhibitors. 0.009% of 390,000 active. AID 504891; active = well fitted inhibition curve with a large enough effect in the polarisation, with a control signal flat, not every such curve was filed as active; inconclusive = small, poorly fitted or top-dose-only effect, or effect the other way, or a change in a side signal; inactive = no such curve, though single readings can be large or run the other way; the % refers to the polarisation; note: potency is the fitted concentration of half-maximal effect; % is set by controls: 0 for no effect and ±100 for the full control effect
PGK inhibitor: inhibitors of T. brucei phosphoglycerate kinase | 0.043% of 380,000 active | PGK/GAPDH coupled, Kinase-Glo luminescence, 60 min | Potency, µM (series often up to 57.5 µM), for the others: top-dose activity change, negative = inhibition, most hits filed as inhibitors | P07378 | AID 602233; note: potency is the fitted concentration of half-maximal effect; % is set by controls: 0 for no effect and ±100 for the full control effect; nearly all actives have a fitted effect of over 60% in size
Target sequence (P07378 whole entry, looked up): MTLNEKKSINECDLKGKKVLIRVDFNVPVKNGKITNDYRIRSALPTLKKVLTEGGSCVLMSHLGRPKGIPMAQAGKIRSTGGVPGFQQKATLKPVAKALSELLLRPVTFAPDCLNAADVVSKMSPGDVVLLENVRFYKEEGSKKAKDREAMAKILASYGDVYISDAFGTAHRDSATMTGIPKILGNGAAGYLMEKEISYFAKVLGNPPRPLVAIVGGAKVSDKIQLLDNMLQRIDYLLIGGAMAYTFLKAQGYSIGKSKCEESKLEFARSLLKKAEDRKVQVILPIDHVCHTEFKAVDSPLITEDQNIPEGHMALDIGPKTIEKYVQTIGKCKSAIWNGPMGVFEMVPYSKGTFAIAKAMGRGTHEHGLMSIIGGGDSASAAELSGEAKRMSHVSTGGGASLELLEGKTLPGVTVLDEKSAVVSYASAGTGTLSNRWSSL
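Luminescent ATP detection (Kinase-Glo Plus) follows a 60-minute room-temperature incubation, with wells lacking PGK as controls. Buffer: 100 mM TEA (pH 7.6), 5 mM MgCl2, 0.01% Tween-20. Coupling enzyme GAPDH (100 nM final) supplies unstable 1,3-BPG in-well.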
mIDH1 inhibitor: human IDH1 R132H inhibition; 0.093% of 390,000 active; IDH1-R132H enzyme, NADPH consumption, diaphorase/resazurin fluorescence; O75874; Potency, µM (doses to about 76.6 µM), without a hit: top-dose activity change, negative = inhibition, actives largely listed as inhibitors; note: potency is the fitted concentration of half-maximal effect; % is set by controls: 0 for no effect and ±100 for the full control effect; nearly all actives have a fitted effect of over 65% in size
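IDH1-R132H (0.5 ug/mL) preincubated 30 min with compound, then NADPH (0.016 mM) and alpha-KG (2 mM) added; 80 min at RT, pH 7.5. Remaining NADPH coupled via diaphorase/resazurin to fluorescence (540/590 nm); concentration-response curves normalized to no-enzyme control.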
Numbers without * were called inactive; i = inactive; ? = inconclusive; / = no result shown. The list is not random: actives were taken first. Their share in the collection is about 0.49%. Unless noted, calls come from the whole dose curve; as a rule, active = well fitted curve in the direction sought with a large enough effect; inconclusive = small, poorly fitted or top-dose-only effect, or another doubt; inactive = no such curve, though single readings can be large; an effect the other way counts as inactive or inconclusive.

SMILES	Vif-APOBEC3F blk	LDHA inh	Vif-APOBEC3G blk	Pin1 inh	PGK inhibitor	mIDH1 inhibitor
CN(C)c1ccc(/C=N/N(CCO)C2=NS(=O)(=O)c3ccccc32)cc1	22µM*	-3	5%	?	-4%	10%
COc1ccc(C(C(=O)NC2CCCCC2)N(C(=O)Cc2c[nH]c3ccccc23)c2ccccc2C)cc1OC (configuration not stated)	7%	1	-1%	27%	-5%	-1%
O=C(O)c1cc2c(ncc3c(=O)n(-c4ccccc4)[nH]c32)s1	/	-35*	-1%	/	/	/
CCc1ccc(N=Nc2ccc(O)c3[nH]cnc23)cc1	8.9µM*	-9	?	44%	1%	-19%
O/C(=C\c1nc2ccccc2[nH]1)c1cccs1	-3%	3	-4%	4%	-7%	-15%
CN(Cc1ccc(-c2ccc(Cl)cc2)o1)C(=O)CSc1nnc(C2CC2)n1C	/	-12	/	/	/	/
O=C(Nc1oc2ccccc2c(=O)c1-c1ccc2c(c1)OCO2)c1ccc(F)cc1	/	2	/	/	/	/
CCN1C(=O)/C(=C/C=C2\N(CC)c3cc(S(=O)(=O)N(C)C)ccc3N2c2ccccc2)SC1=S	-19%	0	?	?	-15%	52µM*
COc1cccc(C(=O)Nc2oc3ccccc3c(=O)c2-c2ccc3c(c2)OCO3)c1	/	-8	/	/	/	/
CC(=O)Nc1ccccc1OCC(=O)NC(C)C	/	-2	/	/	/	/
CC(NC(=O)/C(C#N)=C/c1ccc([N+](=O)[O-])o1)c1ccccc1 (configuration not stated)	11µM*	8	22µM*	?	i	-25%
CC(=O)N(CCC(Cc1ccccc1)c1ccc2c(c1)OCO2)Cc1ccc(Cl)cc1 (configuration not stated)	0%	-1	0%	?	-6%	7.4µM*
O=C1Nc2ccccc2C1=Nc1ccc(F)cc1	?	10	0%	?	i	-2%
COc1ccccc1CNC(=O)Cn1ccc2ccccc21	/	1	/	/	/	/
COc1cccc(OC)c1C(=O)N1CCN(Cc2ccncc2)CC1	2%	-24	1%	-15%	-9%	12%
S=C(Nc1ccc(Cl)c(Cl)c1)Nc1nnc(-c2ccncc2)o1	/	0	/	/	/	/
CN1CCN(c2cc(N3CCN(C(=O)c4ccco4)CC3)c3c4c(onc24)-c2ccccc2C3=O)CC1	2%	11	6%	-3%	-8%	8%
CN1/C(=C\C(=O)Nc2ccc(Cl)cc2)C(C)(C)c2ccccc21	?	-1	3%	?	8%	-2%
Cc1c(Cl)c(C(F)(F)F)nn1CC(=O)Nc1ccc(F)cc1F	/	1	/	/	/	/
CN(C)CCNC(C(=O)Nc1cccc(S(=O)(=O)N2CCOCC2)c1)c1ccccc1 (configuration not stated)	0%	-13	-10%	-5%	i	12%
C=CCn1c(C)cc(C(=O)CSc2nc3cc([N+](=O)[O-])ccc3o2)c1C	/	4	/	/	/	/
CC(C(=O)NCCS(=O)(=O)c1ccc(Br)cc1)S(=O)(=O)c1ccc(Cl)cc1 (configuration not stated)	-6%	-35*	0%	-3%	-13%	-5%
Cc1ccc(S(=O)(=O)CCSc2nc(C)cc(C(F)(F)F)c2C#N)cc1	?	-4	11µM*	?	4%	3%
CC(=O)c1ccc(N=C2C(=O)Nc3ccccc32)cc1	-13%	-1	0%	3%	16%	26µM*
CCOC(=O)c1oc2c(C)c(O)ccc2c(=O)c1-c1nc2ccccc2s1	/	-11	/	/	/	/
Cc1ccc2nc(SCC(=O)Nc3ccc4sc(C)nc4c3)c(C#N)cc2c1	11µM*	-9	-4%	?	3%	-3%
CN1CCCN(Cc2ccccc2C(F)(F)F)CC1	-8%	-34*	-3%	-10%	-2%	8%
COc1ccc(-c2cc(C(=O)NCCO)c3ccccc3n2)cc1	/	-4	/	/	/	/
CCN1/C(=C/c2cc[n+](C)cc2)C=Cc2cc(C)ccc21	13µM*	27	?	14%	-16%	7%
